In PubChem BioAssay (NCI):
About 79,000 compounds went through this panel and 15% of them were active in at least one assay; those are over-represented in the sample as a whole. Calls of active or inactive are those of the source. Cut-off read from the data, not from the text of the source: active = growth inhibition above about 70%; inactive = the rest.

How the values were obtained:
[1] = NCI Yeast Anticancer Drug Screen. Data for the rad50 strain (AID 155);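 note: 0% = growth of vehicle-only cultures of the same strain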; settings: S. cerevisiae rad50 strain growth inhibition, hits give high values
In short: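 Vehicle-treated cultures provide the reference for the growth inhibition reported for compound-exposed, repair-deficient yeast.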

[2] = NCI Yeast Anticancer Drug Screen. Data for the mec2-1 strain (AID 157); settings: S. cerevisiae mec2-1 strain, hits give high values
In short: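 mec2-1 yeast strain, carrying an alteration in DNA damage repair or cell cycle control, was exposed to compounds; growth inhibition was measured relative to vehicle-treated controls.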

[3] = NCI Yeast Anticancer Drug Screen. Data for the sgs1 mgt1 strain (AID 161);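 note: 0% = growth of cultures given vehicle only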; settings: S. cerevisiae sgs1 mgt1 strain, hits give high values
In short: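 Yeast cells carrying a defined DNA-repair defect were exposed to test compounds. Growth inhibition was measured relative to vehicle-treated controls.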

[4] = NCI Yeast Anticancer Drug Screen. Data for the cln2 rad14 strain (AID 165);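 note: 0% = growth equal to vehicle treated cultures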; settings: S. cerevisiae cln2 rad14 strain, hits give high values
In short: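 Yeast carrying cln2 and rad14 alterations (cell cycle control and DNA damage repair) were exposed to compounds. Growth inhibition was measured against vehicle-treated controls.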

[5] = NCI Yeast Anticancer Drug Screen. Data for the bub3 strain (AID 167); settings: S. cerevisiae bub3 mutant strain, hits give high values
In short: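 Mutant yeast screening strain plus compound; vehicle-treated cultures serve as the 0% inhibition reference.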

[6] = NCI Yeast Anticancer Drug Screen. Data for the mlh1 rad18 strain (AID 175); settings: S. cerevisiae mlh1 rad18 strain growth inhibition, hits give high values
In short: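 Growth inhibition of the yeast strain was measured after compound exposure and expressed relative to vehicle-treated controls. The strain carries defined defects in DNA damage repair.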

[7] = at 5.0 µM (retest, dose inferred, filed as 0.5)
[8] = at 50.0 µM (retest, dose inferred, filed as 5.0)

Measured: growth inhibition

Cc1cc2c(cc1C)[n+]([O-])c(-c1c(Cl)cccc1Cl)c(N)[n+]2[O-]
active: [1]; [8] 88% | [1]; at 50.0 µM 82.5% | [2]; [8] 98% | [3]; [8] 100% | [3]; at 50.0 µM 79.4% | [4]; [8] 77% | [5]; [8] 99% | [5]; at 50.0 µM 93.5% | [6]; [8] 98% | [6]; at 50.0 µM 93.7%
inactive: [1]; [7] 13% | [2]; [7] 27% | [2]; at 50.0 µM 45.2% | [3]; [7] 40% | [4]; [7] 18% | [4]; at 50.0 µM 69% | [5]; [7] 56% | [6]; [7] 45%

Oc1ccc(C2CCCCC2)cc1
inactive: [1]; [7] 1% | [1]; [8] 59% | [2]; [7] -4% | [2]; [8] 51% | [3]; [7] -10% | [3]; [8] 54% | [4]; [7] -4% | [4]; [8] 37% | [4]; at 50.0 µM 5.7% | [5]; [7] -4% | [5]; [8] 62% | [5]; at 50.0 µM 48.6% | [6]; [7] 0% | [6]; [8] 40%
active: [1]; at 50.0 µM 85.5% | [2]; at 50.0 µM 79.5% | [3]; at 50.0 µM 95.3% | [6]; at 50.0 µM 93.8%

Cc1ccc[n+](CC(=O)C2CCC3C4CC=C5CC(O)CCC5(C)C4CCC23C)c1 (configuration not stated)
active: [1]; at 50.0 µM 95.4% | [2]; at 50.0 µM 98.2% | [3]; at 50.0 µM 98.8% | [4]; at 50.0 µM 90.1% | [5]; at 50.0 µM 96.8% | [6]; at 50.0 µM 98%
inactive: [1]; [7] 2% | [1]; [8] 28% | [2]; [7] 1% | [2]; [8] 24% | [3]; [7] 5% | [3]; [8] 64% | [4]; [7] 6% | [4]; [8] 25% | [5]; [7] 3% | [5]; [8] 27% | [6]; [7] -4% | [6]; [8] 24%

Cc1cc(O)c(O)cc1C/C=C/c1ccccc1
inactive: [1]; [7] -1% | [1]; at 50.0 µM 53.2% | [2]; [7] 1% | [2]; at 50.0 µM 26.7% | [3]; [7] 5% | [3]; at 50.0 µM 51.5% | [4]; [7] -5% | [4]; at 50.0 µM 42.5% | [5]; [7] 0% | [5]; at 50.0 µM 53.2% | [6]; [7] -10% | [6]; at 50.0 µM 40.6%
active: [1]; [8] 92% | [2]; [8] 97% | [3]; [8] 97% | [4]; [8] 82% | [5]; [8] 96% | [6]; [8] 96%

O=C(CC(c1cccnc1)C(C(=O)c1ccc(Cl)cc1)C(CC(=O)c1ccc(Cl)cc1)c1cccnc1)c1ccc(Cl)cc1 (configuration not stated)
inactive: [1]; at 50.0 µM 59.3% | [2]; [7] 48% | [2]; at 50.0 µM 65.2% | [3]; [7] 56% | [3]; at 50.0 µM 52.2% | [4]; [7] 32% | [4]; at 50.0 µM 36.9% | [5]; [7] 11% | [5]; at 50.0 µM 30.8% | [6]; [7] 63%
active: [1]; [7] 80% | [1]; [8] 92% | [2]; [8] 95% | [3]; [8] 96% | [4]; [8] 96% | [5]; [8] 92% | [6]; [8] 93% | [6]; at 50.0 µM 87.1%

CN(/N=C/c1ccc(C(=O)O)cc1)C1=NCCCCN1
inactive: [1]; [7] -2% | [1]; [8] 29% | [1]; at 50.0 µM 5.85% | [2]; [7] -4% | [2]; [8] 25% | [2]; at 50.0 µM 3.4% | [3]; [7] -2% | [3]; [8] 45% | [3]; at 50.0 µM -7.95% | [4]; [7] 3% | [4]; [8] 12% | [4]; at 50.0 µM 40.5% | [5]; [7] 2% | [5]; [8] 28% | [5]; at 50.0 µM 3.2% | [6]; [7] 1% | [6]; [8] 33% | [6]; at 50.0 µM -11.1%

Nc1cccc2c1[nH]c(=O)c1ccccc12
active: [1]; [8] 70% | [1]; at 50.0 µM 78.8% | [4]; at 50.0 µM 77.9% | [5]; [8] 98% | [5]; at 50.0 µM 75.8% | [6]; [8] 97% | [6]; at 50.0 µM 91.2%
inactive: [1]; [7] 7% | [2]; [7] 5% | [2]; [8] 31% | [2]; at 50.0 µM 64% | [3]; [7] 2% | [3]; [8] 33% | [3]; at 50.0 µM 51.9% | [4]; [7] -4% | [4]; [8] 40% | [5]; [7] -3% | [6]; [7] 9%

CCn1c(=O)cc2n(C)c3ccccc3n2c1=O
inactive: [1]; [7] -30% | [1]; [8] -23% | [1]; at 50.0 µM 17.3% | [2]; [7] 0% | [2]; [8] -7% | [2]; at 50.0 µM 17.4% | [3]; [7] -15% | [3]; [8] -28% | [3]; at 50.0 µM -5.15% | [4]; [7] -39% | [4]; [8] -24% | [4]; at 50.0 µM 62.7% | [5]; [7] -23% | [5]; [8] -15% | [5]; at 50.0 µM 0.6% | [6]; [7] -36% | [6]; [8] -14% | [6]; at 50.0 µM 23.4%

CCCOC1(C)CC(c2cc(OC)c(OC)c(OC)c2)c2cc3c(cc2O1)OCO3 (configuration not stated)
active: [1]; [8] 96% | [2]; [8] 100% | [3]; [8] 99% | [4]; [8] 99% | [5]; [8] 99% | [6]; [8] 99%
inactive: [1]; [7] 5% | [1]; at 50.0 µM 5.1% | [2]; [7] 5% | [2]; at 50.0 µM 7.75% | [3]; [7] 5% | [3]; at 50.0 µM -2.6% | [4]; [7] 4% | [4]; at 50.0 µM 34.7% | [5]; [7] 5% | [5]; at 50.0 µM 3.15% | [6]; [7] 2% | [6]; at 50.0 µM 18.9%
